ATXN2 expr inh: reduces ATXN2 reporter expression in HEK-293 cells; HEK-293 ATXN2-luciferase reporter, luminescence, 24 h; Potency, µM (top dose mostly 57 µM), most hits filed as inhibitors; 360,000 compounds, 0.72% hits; AID 1745845; further: nearly all actives have a fitted effect of over 55% in size
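qHTS (up to 57 uM final) was run with 24 h compound exposure of reporter cells at 37 °C. Each well was multiplexed: SteadyGlo luminescence measured ATXN2-luciferase expression after a fluorogenic Gly-Phe-AFC viability readout (25 uM final).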
HepG2 viability: HepG2 cytotoxicity, counter-screen for TGF-b inhibitors; HepG2 CAGA-GFP viability, ATP luminescence, 18 h; Potency, µM (highest dose often 46.1 µM), most hits filed as cytotoxic; 410,000 compounds, 0.76% hits
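CellTiter-Glo luminescence gave cytotoxicity after 18 hours at 37 degrees C. The cells were HepG2 CAGA-GFP in 1% FBS DMEM, stimulated with 500 pg/mL TGF-beta after compound addition. %Activity was normalised to no-cell wells (complete cell-killing) and DMSO (no toxicity), and curves were fitted and classified.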
TGFb SMAD3 inh: TGF-b pathway inhibition. HepG2 CAGA-GFP TGF-b/SMAD3 reporter, GFP fluorescence, 18 h; TGF-beta stimulated, 500 pg/mL final. Potency, µM (series often up to 46.1 µM), actives largely listed as inhibitors. 410,000 compounds, 1.2% hits; further: nearly all actives have a fitted effect of over 65% in size
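TGF-beta reporter screen: HEPG2 CAGA-GFP, 1% FBS, 500 pg/mL TGF-beta final, 18 h; per-cell GFP summed per well; curves fitted and categorized by class.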
S2 tox: cell viability loss in ATXN counter-screen. S2 cells (HEK-293 line with an ATXN2-luciferase reporter) viability, CellTiter-Fluor protease fluorescence, 24 h. Potency, µM (titrated, usually from 56.7 µM), most hits filed as cytotoxic. 400,000 compounds, 0.49% hits; further: nearly all actives have a fitted effect of over 40% in size
GLP-1R inv ag: acts as inverse agonist at human GLP-1 receptor; HEK293 GLP-1R CRE-luciferase, luminescence, 24 h; GLP-1R form is constitutively active; Potency, µM (series often up to 38.3 µM), most hits filed as inhibitors; 410,000 compounds, 1.6% hits; further: nearly all actives have a fitted effect of over 55% in size
Target sequence (P43220 whole entry, looked up): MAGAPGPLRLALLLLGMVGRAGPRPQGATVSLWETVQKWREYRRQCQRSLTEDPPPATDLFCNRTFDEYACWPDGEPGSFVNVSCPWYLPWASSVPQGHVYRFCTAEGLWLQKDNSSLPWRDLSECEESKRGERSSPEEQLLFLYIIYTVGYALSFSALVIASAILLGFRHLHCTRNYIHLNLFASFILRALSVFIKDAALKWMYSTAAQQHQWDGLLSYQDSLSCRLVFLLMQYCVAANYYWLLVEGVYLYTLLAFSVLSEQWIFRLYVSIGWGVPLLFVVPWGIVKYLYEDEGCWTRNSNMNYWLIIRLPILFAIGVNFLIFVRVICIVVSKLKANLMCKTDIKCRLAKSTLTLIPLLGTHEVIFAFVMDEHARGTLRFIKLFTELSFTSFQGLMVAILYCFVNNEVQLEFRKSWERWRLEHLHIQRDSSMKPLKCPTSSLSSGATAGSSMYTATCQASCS
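Inverse agonism was detected as reduced cAMP-driven luciferase luminescence after 24 h compound treatment. The cells were HEK293 clones expressing constitutively active human GLP-1R with the reporter. Reporter-only and GPR119 cell lines served as counterscreen controls.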
GLP1R ag: GLP-1 receptor (human) agonism. Potency, µM (titrated, usually from 45.6 µM), most hits filed as activators. AID 624172. HEK293 GLP-1R CRE-luciferase, luminescence, 4-6 h; cells express a hypersensitive GLP-1R form. 380,000 compounds, 0.007% hits. P43220
A number is an active result; – = inactive; ? = inconclusive; · = no result given; [ ] = remark or other dose. In the library only some 3.7% were active in any assay of this set; here they are far more common. The call rests on the fitted dose curve; in most records, active means well fitted curve in the direction sought with a large enough effect; inconclusive means small, poorly fitted or top-dose-only effect, or another doubt; inactive means no such curve, though single readings can be large; an effect the other way counts as inactive or inconclusive.

SMILES	ATXN2 expr inh	HepG2 viability	TGFb SMAD3 inh	S2 tox	GLP-1R inv ag	GLP1R ag
C[N+]1(C)C2CCC1CC(OC(=O)C(O)c1ccccc1)C2 (stereo not drawn)	·	·	·	·	·	–
O=C(CCN1CCc2ccccc21)c1ccc2c(c1)OCCO2	–	–	–	?	?	–
CCCCN(CCCC)S(=O)(=O)c1ccc(NC(=O)c2ccc([N+](=O)[O-])cc2Cl)cc1	?	–	–	–	3.98µM	–
COc1ccc(CN(C)C(=O)CNC(=O)Cc2cccc3ccccc23)c(OC)c1OC	–	–	–	–	–	–
CCn1c(C(=O)NCc2cccc(Br)c2)cc2oc3ccccc3c21	·	–	·	·	?	·
CCOC(=O)c1c(NC(=O)C(NCCN(C)C)c2ccccc2)sc2c1CCCC2 (stereo not drawn)	28µM	–	?	·	?	–
COCC(=O)Nc1cc(C(=O)N2CCCC(C(N)=O)C2)cc2nc(-c3ccccc3)n(C)c12 (stereo not drawn)	·	·	·	–	·	·
CCOc1ccc(S(=O)(=O)Nc2ccc(O)c(Sc3ncn[nH]3)c2)cc1	–	–	–	–	–	–
Cc1ccn2c(Nc3ccc4c(c3)OCO4)c(-c3ccccn3)nc2c1	?	–	?	?	–	–
O=C(NC1CCCCC1)c1ccc(CSc2nc3ccncc3n2Cc2ccccc2F)cc1	–	–	?	?	–	·
CCCCOC(=O)c1ccc(NC(=O)CSc2nc3c(c(=O)[nH]2)CCCC3)cc1	–	–	–	–	–	·
COc1ccc(S(=O)(=O)N2c3cc(C)ccc3OCC2C(C)(C)C)cc1 (stereo not drawn)	–	–	?	?	5µM	–
CC(C)N(CCC(=O)c1ccc2ccccc2c1)Cc1ccccc1	–	–	11µM	?	–	–
CCCN1CCN(c2nnc(-n3cccc3C(=O)Nc3cc(Cl)ccc3C)s2)CC1	·	–	–	·	–	·
O=C1NC(=O)C(Cc2ccccc2F)(C2CCN(Cc3cccn3-c3cccnc3)CC2)N1 (stereo not drawn)	·	·	·	–	·	·
Nc1c(N=Nc2ccc(-c3ccc(N=Nc4cc(S(=O)(=O)O)c5ccccc5c4N)cc3)cc2)cc(S(=O)(=O)O)c2ccccc12	·	·	·	·	·	–
CN(C(=O)COC(=O)C12CC3CC(CC(Cl)(C3)C1)C2)C1(C#N)CCCCC1	·	–	–	?	13µM	–
CCN1C/C(=C/c2ccc(N3CCOCC3)cc2)C(=O)/C(=C/c2ccc(N3CCOCC3)cc2)C1	22µM	–	–	·	?	–
Cc1cc(SCC(N)=O)nc(SCC(=O)c2ccccc2)n1	–	–	–	?	–	–
CCOC(=O)c1c(-c2ccccc2)oc2cc(CN(C)C)c(O)c(CN(C)C)c12	14µM	–	–	–	–	–
COC(=O)[C@@]12CCCCN1[C@H](c1ccc(-c3ccc(F)cc3)c(OC)c1)[C@@H]1C(=O)N(C)C(=O)[C@@H]12	?	–	?	?	10µM	–
CCOC(=O)c1c(NC(=O)CN2CCN(C)CC2)sc(C(=O)Nc2ccccc2)c1C	–	–	–	–	13µM	–
CCOc1ccc(NC(=S)N(CCc2c(C)[nH]c3ccc(C)cc23)Cc2ccco2)cc1	?	–	?	?	7.94µM	–
COc1cccc(Nc2nc(C(N)Cc3ccccc3)cs2)n1 (stereo not drawn)	?	–	11µM	?	?	–
CCc1ccc(CN(Cc2cn[nH]c2-c2ccc(OC)cc2)C(=O)Nc2ccc(Br)cc2)cc1	·	–	7.94µM	·	?	·
SMILES	ATXN2 expr inh	HepG2 viability	TGFb SMAD3 inh	S2 tox	GLP-1R inv ag	GLP1R ag
CC(C)(C)C(=O)NNC(=O)c1cc(C(C)(C)C)nn1Cc1ccccc1	–	–	–	–	?	–
CCC(=O)NC(c1ccc(OC)cc1)c1c(O)ccc2ccccc12 (stereo not drawn)	·	–	–	?	3.5µM	–
CC(=O)c1ccc(NC(=O)CC2Oc3ccc(C)cc3NC2=O)cc1 (stereo not drawn)	·	–	–	·	–	·
O=C(Nc1ccc(NC(=O)c2ccc([N+](=O)[O-])o2)cc1Cl)c1ccco1	–	–	–	–	–	–
Cc1nn(Cc2ccc(Cl)c(Cl)c2)c(C)c1NC(=O)c1cn(-c2ccccc2)nc1-c1ccccc1	–	–	–	–	10µM	–
COc1ccccc1NC(=O)C(C)N(C)CCOc1ccccc1 (stereo not drawn)	–	–	–	–	11µM	–
COc1ccccc1CNC(=O)CSCc1cnn(-c2ccccc2)c1-n1cccc1	–	–	?	–	–	–
CC(C)N(Cc1nc(-c2ccccc2)no1)C(=O)c1ccc(Cl)cc1	–	–	–	?	11µM	–
CCCCn1c(NC(=O)CC)c(C#N)c2nc3ccccc3nc21	–	–	–	–	–	–
CCC(O)c1ccccc1 (stereo not drawn)	·	·	·	·	·	–
COc1ccccc1NC(=O)CN1CCN(CC(=O)Nc2ccc(Cl)c(C(F)(F)F)c2)CC1	?	–	?	·	4µM	–
C=C(C(=O)c1ccccc1)C(c1ccccc1)C(C)C(=O)c1ccccc1 (stereo not drawn)	–	–	?	·	?	–
O=C(CCN1CCc2ccccc2C1)c1ccc2c(c1)OCCO2	–	7.08µM	?	–	–	–
O=C(Nc1ccc(S(=O)(=O)N2CCOCC2)cc1)c1ccco1	–	–	–	–	–	–
O=C1c2ccccc2-[n+]2ccc3c([nH]c4ccccc43)c21	2.7µM	·	·	·	·	·
CC(=O)Nc1cc([N+](=O)[O-])cc(NC(C)=O)c1NC(C)=O	·	–	–	·	·	·
CC1(C)CC2CC(C)(CN2S(=O)(=O)c2ccc(C(=O)Nc3ccc(S(=O)(=O)N4CCOCC4)cc3)cc2)C1 (stereo not drawn)	?	–	–	–	11.2µM	–
CCN(CC)CCNC(=O)c1ccc(NC(=O)c2ccc(F)cc2)cc1	·	–	–	–	–	–
Cc1cccnc1C(c1ccc(F)cc1)N(C)C(=O)C1CCN(CCOc2ccc(Cl)cc2Cl)CC1 (stereo not drawn)	32µM	–	?	28µM	?	–
COc1ccc(-c2nn(-c3ccccc3)cc2C(=O)Nc2nccs2)cc1	–	–	?	–	?	–
O=C(Cc1cccs1)NC(c1ccccc1)c1ccccc1	–	–	–	–	?	–
COc1ccc([C@H]2/C=C\CN(C(=O)C3CCCC3)[C@@H](C)C(=O)N2Cc2ccc(F)cc2)cc1	?	–	–	20µM	?	–
CCc1ccc(NC2=CC(=O)C(=O)c3ccccc32)cc1	?	2.8µM	2µM	?	–	–
Oc1cc(-c2cccnc2)cc2cccnc12	?	–	?	?	·	–
N#Cc1c(F)cccc1N1CCN(Cc2ccc3c(c2)OCO3)CC1	–	–	–	–	11.2µM	–
COc1ccc(CNC(=O)c2ccc(Cn3c(=O)c4cccn4c4cccnc43)cc2)c(OC)c1	·	–	–	·	–	·
